PMC5540273 (PLoS ONE, 2017)

test system: PFTAIRE2; conditions: concentration: 1 μM, replicates: in singlicate; n = 1
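Note: KINOMEscan kinase panel screen.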

Row | Structure (SMILES) | %Inh [%]
1 | CCC(CC)(CC)n1cnc2c(N)ncnc21 [SKF-97620] | 0
2 | Cc1ccc(NC(=O)c2cccc(C#N)c2)cc1-c1ccc(C(=O)Nc2ccncc2)cc1 [GSK1398463] | 13
3 | CSc1nn2c(=O)cc(N3CCOCC3)nc2n1Cc1cccc(Cl)c1Cl [GSK2347225] | 45
4 | FC(F)(F)c1cc(Nc2nccc(-c3c(-c4ccc(Cl)cc4)nn4ncccc34)n2)ccc1Cl [GW829351] | 0
5 | CC(=O)Nc1n[nH]c2ncc(-c3ccccc3)cc12 [SB-548492] | 14
6 | O=C(Nc1n[nH]c2nc(-c3ccco3)c(Br)cc12)c1ccc(CN2CCCC2)cc1.O=C(O)[C@H](O)[C@@H](O)C(=O)O [SB-742352] | 5
7 | O=C(NCCCN1CCCC1=O)c1cnc(NCc2cc(Cl)ccc2Cl)nc1NC1CCNCC1 | 0
8 | Nc1nccc2scc(-c3ccc4c(c3)CCN4C(=O)Cc3cc(F)ccc3F)c12 [GSK2587663] | 15
9 | CN1CCC(n2cnc(-c3ccc(F)cc3)c2-c2ccnc(NC3CCNCC3)n2)CC1 [SB-229482] | 17
10 | Oc1ccc2ncnc(Nc3ccc(OCc4ccccc4)cc3)c2c1 [GI262866] | 13
11 | COc1ccc(NC(=O)c2ccc(-c3cc(-c4nnc(C)o4)ccc3C)cc2)cc1 [GW595885] | 0
12 | CC(C)N1CCC(n2cnc(-c3ccc(F)cc3)c2-c2ccnc(N)n2)CC1 [SB-223132] | 0
13 | COc1ccc(Nc2nccc(N3CCC(NC(=O)Nc4ccc5c(c4)OCO5)C3)n2)cc1 (stereo not shown) [GSK1379745] | 11
